Values joined by “and” are separate entries in the source; they are usually repeats but may differ in a detail not shown here. Identical values can stand only once. Results filed as inconclusive are left out. Active and inactive are the calls of the source. Calls come from the whole dose curve; as a rule, active = well fitted activation curve with a large enough effect; inconclusive = small, poorly fitted or top-dose-only effect; inactive = flat fitted curve, though single readings scatter.
Assay: qHTS assay for environmental chemicals that activate the Aryl hydrocarbon Receptor (AhR) signaling pathway (AID 651777); note: nearly all actives have a fitted effect of over 15% in size; for activation: % of control where 0% means no effect
Conditions: 1A2-DRE human hepatoma cells, luciferase, 24 h; activation: stronger effect = higher value
Description: National Center for Advancing Translational Sciences [NCATS]
NIH Chemical Genomics Center [NCGC]
U.S. Environmental Protection Agency [EPA]
National Institutes of Environmental Health Sciences [NIEHS]
National Toxicology Program [NTP]
The Aryl hydrocarbon Receptor (AhR) plays a critical role in the development of cancer or neoplasm and its formation is most likely due to genetic mutations and the influence of environment. Exposure to environmental pollutants such as polycyclic aromatic hydrocarbons (PAH), their halogenated derivatives and heterocyclic amines causes the induction of phase I and II enzymes. The transcriptional activation of CYP1A2 is directly regulated by AhR.
A cell based assay (1A2-DRE cells, developed by Puracyp, Inc., CA) was used to assess the activation of AhR. Human hepatoma cells were stably transfected with the dioxin response element (DRE) and CYP1A2 promoter fused to a luciferase gene. Increased luciferase activity can be used to identify the compounds that cause the induction of CYP1A2 and AhR activation.
1,200 cells in 5 uL/well were dispensed into white wall/solid bottom 1536-well plates using a Multidrop Combi (Thermo Scientific) dispenser. Following transfer of 23 nL compound or DMSO vehicle by a pin tool, the plates were incubated 24 hr at 37 C and 5% CO2. 5 ul One-Glo (Promega) was then added to each well and following 30 min incubation at room temperature, luciferase activity was quantified on a ViewLux CCD-based plate reader.
Potency is the fitted concentration of half-maximal effect.

SMILES	activation	Potency
CCCCOCCOCCSC#N	-0.297% (inactive)	–
OC1CCCC1	-0.947% (inactive)	–
CCCCCCCCC/C=C/CC1CC(=O)OC1=O (stereo not given)	0.696% (inactive)	–
Cc1ccc(C)c([N+](=O)[O-])c1	0.781% (inactive)	–
OCCO	0.215% (inactive)	–
O=C(O)c1ccccc1Cl	-2.05% (inactive)	–
NC=O	1.58% (inactive)	–
CCCCCO	0.0119% (inactive)	–
Cc1cc(C2(c3cc(C)c(O)cc3C)OS(=O)(=O)c3ccccc32)c(C)cc1O	0.42% (inactive)	–
CC1CCC2CC1C2(C)C (stereo not given)	-0.275% (inactive)	–
c1ccc(Oc2ccccc2)cc1	-0.267% (inactive) and -0.51% (inactive)	–
NC(=O)CCCCC(N)=O	-0.919% (inactive)	–
CC#N	0.208% (inactive)	–
COC(=O)CS	-0.254% (inactive)	–
CC(C)CO	-1.47% (inactive)	–
Cc1ccc(C)cc1	0.01% (inactive)	–
ClCCl	0.008% (inactive)	–
Cc1ccc(Cl)cc1	-0.186% (inactive)	–
CC(N)CN (stereo not given)	-0.27% (inactive)	–
C=CCOC(=O)CCCCCCCC	-2.14% (inactive)	–

SMILES	activation	Potency
N#CCc1ccccc1[N+](=O)[O-]	4.16% (inactive)	–
CC(C)Cc1nccs1	1% (inactive)	–
O=C1NC(=O)c2cc([N+](=O)[O-])ccc21	-0.349% (inactive)	–
COCCOC(=O)c1ccccc1C(=O)OCCOC	-0.057% (inactive)	–
Cc1ccc(Br)cc1	0.745% (inactive)	–
CC/C=C/C#N	-1.16% (inactive)	–
CC(C)C=O	0.299% (inactive)	–
CC(C)N(C)C	-0.41% (inactive)	–
O=P(O)(OCc1ccccc1)OCc1ccccc1	1.44% (inactive)	–
Oc1c(Cl)ccc(Cl)c1Cl	-0.586% (inactive)	–
C=C(C)C(=O)OCC(C)O (stereo not given)	0.365% (inactive)	–
Cc1ccc2nc(-c3ccc(N)cc3)sc2c1S(=O)(=O)O	–	39.8 µM (active)
NC(=S)NNC(N)=S	0.955% (inactive) and 1.28% (inactive)	–
Cc1cccc(C(=O)O)c1	0.807% (inactive)	–
CCOC(C)(C)C	-0.13% (inactive)	–
CCOc1cccc(N)c1	1.67% (inactive)	–
O=C(O)c1cccc([N+](=O)[O-])c1	0.347% (inactive) and -2.14% (inactive)	–
Nc1cc(Cl)c([N+](=O)[O-])cc1O	6.24% (inactive)	–
C=CCn1c(=O)n(CC=C)c(=O)n(CC=C)c1=O	0.438% (inactive)	–
CC(=O)OCc1ccco1	1.48% (inactive)	–

From PubChem BioAssay (NCATS)
